This note sets out measurements from PubChem BioAssay (Tox21).

Results filed as inconclusive are left out. The source made the active and inactive calls. Unless noted, calls come from the whole dose curve; as a rule, active = well fitted curve in the direction sought with a large enough effect in the repeat runs; inconclusive = weak or mixed curves; inactive = no such curve, though single readings can be large; an effect the other way counts as inactive or inconclusive.

The nature of experiment [1]: qHTS assay to identify small molecule agonists of the vitamin D receptor (VDR) signaling pathway - cell viability counter screen (AID 743224). Note: series mostly up to about 63 µM; nearly all actives have a fitted effect of over 50% in size. In short, it runs like this:
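In parallel with the bla FRET readout, cytotoxicity toward VDR-bla cells after 16 h compound exposure was assessed by CellTiter-Glo, with luminescence recorded after a 30 min room-temperature incubation.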
(In general: Quantitative high-throughput screening tests each substance at several concentrations.)

Experiment [2] is described as follows: qHTS assay to identify small molecule agonists of the NFkB signaling pathway (AID 1159509; active = well fitted curve in the direction sought with a large enough effect in the signal ratio in the repeat runs, not every such curve was filed as active; the % refers to the signal ratio; note: series mostly up to about 61 µM). In short, it runs like this: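 Readout: FRET fluorescence, 405 nm excitation, 460/530 nm emission; beta-lactamase expression disrupts FRET. Cells: ME-180 stably carrying NF-kB-driven bla reporter. Compound exposure 5 hr, 37 C, 5% CO2.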
A short description of experiment [3]: qHTS assay to identify small molecule agonists of the endoplasmic reticulum stress response signaling pathway - cell viability counter screen (AID 1159517; calls by dose curve; note: series mostly up to about 61 µM; nearly all actives have a fitted effect of over 50% in size). An outline of the steps:
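After overnight attachment, ESRE-bla HeLa cells were treated with Tox21 library compounds for 5 hr. CellTiter-Glo luminescence, read 30 min post-addition at room temperature, reported viability.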

Experiment [4] in a line: qHTS assay to identify small molecule agonists of the AP-1 signaling pathway - cell viability counter screen (AID 1159525; calls by dose curve; note: nearly all actives have a fitted effect of over 55% in size). An outline of the steps: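 Intracellular ATP by Cell Titer Glo luminescence (30 min, RT) in the same ME-180 AP-1-bla wells after the 5 h compound exposure at 37 °C. Normalised to tetra n-octyl ammonium bromide and DMSO controls.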
The nature of experiment [5]: qHTS assay to identify small molecule agonists of the AP-1 signaling pathway (AID 1159526; calls by dose curve).
A short description of experiment [6]: qHTS assay to identify small molecule antagonists of the retinoid acid receptor (RAR) signaling pathway - cell viability counter screen (AID 1159551). Note: nearly all actives have a fitted effect of over 35% in size. An outline of the steps: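 Viability of C3RL4 cells is quantified from ATP by luminescence after 6 h treatment at 37 C with compounds and 1 uM retinol.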
Experiment [7] is described as follows: qHTS assay to identify small molecule agonists of the retinoic acid receptor (RAR) signaling pathway (AID 1159553). An outline of the steps: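 Compounds dissolved in DMSO were pinned onto C3RL4 cells seeded the previous day, and plates were held 6 hr at 37 C. RARE-driven luciferase output was then read by luminescence.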
A short description of experiment [8]: qHTS assay to identify small molecule antagonists of the vitamin D receptor (VDR) signaling pathway - cell viability counter screen (AID 743225). Note: nearly all actives have a fitted effect of over 50% in size. In short, it runs like this: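 Parallel cytotoxicity test: VDR-UAS-bla HEK 293T, 3 nM (final) 1-alpha,25-dihydroxyvitamin D3 with test compound, 16 h, 37C. Endpoint is CellTiter-Glo luminescence in the same wells.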

Experiment [9] in a line: qHTS assay to identify small molecule agonists of the endoplasmic reticulum stress response signaling pathway (AID 1159516; active = well fitted activation curve with a large enough effect in the signal ratio in the repeat runs, not every such curve was filed as active; the % refers to the signal ratio). An outline of the steps: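 Beta-lactamase expression from the ER stress response element in HeLa reporter cells is quantified with the LiveBLAzer B/G FRET substrate, read at 405 nm excitation after 2 hr at room temperature, following 5 hr compound treatment at 37 C.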

Experiment [10] can be described thus: qHTS assay to identify small molecule antagonists of the retinoid-related orphan receptor gamma (ROR-gamma) signaling pathway - cell viability counter screen (AID 1159520). Note: nearly all actives have a fitted effect of over 50% in size. An outline of the steps: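 Cytotoxicity was read from cellular ATP (CellTiter-Glo luminescence) after 16 hr at 37 C with 1 uM doxycycline induction. The inducer was added 2 hr after compound transfer to Tet-on ROR gamma CHO cells.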

The nature of experiment [11]: qHTS assay to identify small molecule antagonists of the retinoic acid receptor (RAR) signaling pathway (AID 1159552; note: nearly all actives have a fitted effect of over 50% in size). An outline of the steps: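 C3RL4 RARE-luc cells, overnight plating; retinol 1 uM final added right after compound; 6 hr 37 C; luciferase read at 30 min RT.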
Experiment [12] can be described thus: qHTS assay to identify small molecule agonists of the RXR signaling pathway - cell viability counter screen (AID 1159529). In short, it runs like this:
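In this parallel viability measure, GeneBLAzer RXR-alpha HEK 293T cells (2% charcoal-stripped FBS) were given a 5 hr preincubation, treated with compounds 16 hr at 37 C, and read by CellTiter-Glo luminescence.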

Experiment [13] addresses Retinoic acid receptor RXR-alpha (Homo sapiens) (UniProt P19793). Nature of the experiment: qHTS assay to identify small molecule agonists of the RXR signaling pathway (AID 1159527; calls by dose curve; note: nearly all actives have a fitted effect of over 35% in size). In short, it runs like this: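 16 hr incubation of compound-treated RXR-alpha-UAS-bla HEK 293T cells (2% charcoal-stripped FBS, 37 C) preceded a 2 hr room-temperature LiveBLAzer FRET substrate step and blue/green fluorescence measurement.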

A short description of experiment [14]: qHTS assay to identify small molecule antagonists of the estrogen related receptor (ERR) signaling pathway (AID 1224819). An outline of the steps: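 ERR reporter cells were plated at 2,000 cells/well and left 6 h at 37 C/5% CO2 before pin-tool transfer of compounds in DMSO. After 18 h at 37 C, One-Glo was added and luminescence was read 30 min later at room temperature.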

The nature of experiment [15]: qHTS assay to identify small molecule agonists of the estrogen related receptor (ERR) signaling pathway (AID 1224820). In short, it runs like this: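 Luminescence readout (One-Glo, 30 min RT) from NTP-supplied ERR cell line exposed to compounds for 18 h at 37 C. Cells seeded 2,000 per well and pre-incubated 6 h before pin-tool compound transfer.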
The target in experiment [16] is Nuclear receptor ROR-gamma (Homo sapiens) (UniProt P51449). Nature of the experiment: qHTS assay to identify small molecule antagonists of the retinoid-related orphan receptor gamma (ROR-gamma) signaling pathway (AID 1159521). An outline of the steps:
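Decreased RORE-driven luciferase luminescence indicates antagonism. Tet-on RORγ CHO cells received compound, then 1 uM final doxycycline 2 h later; signal read after 16 h incubation.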

Chain of Retinoic acid receptor RXR-alpha (Homo sapiens) (P19793 whole entry, looked up): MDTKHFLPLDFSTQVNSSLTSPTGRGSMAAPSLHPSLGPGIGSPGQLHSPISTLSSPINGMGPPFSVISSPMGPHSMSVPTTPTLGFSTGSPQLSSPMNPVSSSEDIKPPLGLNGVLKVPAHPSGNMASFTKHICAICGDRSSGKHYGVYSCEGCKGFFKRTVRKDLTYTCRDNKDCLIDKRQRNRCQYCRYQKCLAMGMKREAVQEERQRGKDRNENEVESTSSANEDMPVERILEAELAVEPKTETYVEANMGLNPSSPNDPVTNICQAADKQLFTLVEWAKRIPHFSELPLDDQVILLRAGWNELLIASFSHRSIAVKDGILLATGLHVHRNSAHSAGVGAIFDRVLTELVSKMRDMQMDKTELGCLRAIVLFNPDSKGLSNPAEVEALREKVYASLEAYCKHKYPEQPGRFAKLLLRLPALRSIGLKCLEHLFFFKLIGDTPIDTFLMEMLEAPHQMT

In the case of `CC(=N\O)/C(C)=N/O`, the Potency entry in experiment [1], in experiment [6] and in experiment [7] was “inactive” each time. For the same molecule, the result in experiment [2], in [3], in experiment [4] and in [5] was inactive.
For the molecule `CCCCC(=O)O[C@]1(C(=O)CO)CC[C@H]2[C@@H]3CCC4=CC(=O)CC[C@]4(C)[C@H]3[C@@H](O)C[C@@]21C`, the Potency entry in experiment [1], in experiment [8], in [10], in experiment [6], in experiment [11] and in experiment [7] was “inactive” throughout. Also, the molecule was classed as inactive in experiment [2], in experiment [9], in [3] and in experiment [4].
On to `Cc1oc(C)c(C(=O)Nc2ccccc2)c1C`, for which the molecule was classed as inactive in experiment [2], in [9], in experiment [3], in experiment [4] and in experiment [5]. Also, the Potency result in experiment [10], in [12], in experiment [11] and in experiment [7] was “inactive” each time.
Turning to `COCc1c(C(C)C)nc(C(C)C)c(/C=C/[C@@H](O)C[C@@H](O)CC(=O)O)c1-c1ccc(F)cc1`, the Potency result in [1], in experiment [8], in [13], in [6], in experiment [11] and in [7] was “inactive” in each case. Moreover, the molecule was classed as inactive in experiment [2], in experiment [9], in experiment [3], in experiment [4] and in experiment [5].
On to `CCN(Cc1cccc(S(=O)(=O)O)c1)c1ccc(C(=C2C=CC(=[N+](CC)Cc3cccc(S(=O)(=O)[O-])c3)C=C2)c2ccccc2)cc1`, for which the Potency entry in [1], in experiment [10] and in experiment [11] was “inactive” each time. Also, the outcome in [2], in experiment [9], in experiment [3] and in [4] was inactive.
Consider `CCNC(=O)N1CCN(CCCC(c2ccc(F)cc2)c2ccc(F)cc2)CC1`, for which the Potency result in experiment [8], in experiment [10], in [6] and in experiment [7] was “inactive” throughout. For the same molecule, the call in experiment [2], in experiment [9], in experiment [3], in experiment [4], in [5] and in experiment [15] was inactive. Further, in [14], the Potency was 8.1 µM (active).
`CCCCCCCC/C=C\CCCCCCCC(=O)OC`: the Potency result in experiment [1], in experiment [10], in experiment [13] and in [6] was “inactive” each time. For the same molecule, the result in experiment [2], in experiment [9], in [3], in experiment [4] and in experiment [5] was inactive.
Take `O=C(CCCCCCCCC#CI)Oc1ccccc1`: the Potency entry in [1], in experiment [8], in experiment [10], in experiment [6] and in [7] was “inactive” in each case. The outcome in experiment [2], in experiment [3], in experiment [4] and in experiment [5] was inactive.
For the molecule `CCCCCCCCCCCC[N+](C)(C)CCCS(=O)(=O)[O-]`, the molecule was classed as inactive in experiment [2], in [9], in [3], in [4] and in [5]. Further, the Potency entry in [16], in experiment [6], in [11] and in [7] was “inactive” each time.
For the molecule `Cc1cc(O)c(C(C)C)cc1Cl`, the Potency entry in experiment [1], in experiment [8], in experiment [10], in experiment [16], in [13] and in experiment [6] was “inactive” in each case. Besides, the Potency entry in experiment [11] and in experiment [7] was “inactive” each time. The outcome in experiment [2], in experiment [9] and in [4] was inactive.
With `COc1cc2c(N3CCN(C(=O)Nc4ccc(OC(C)C)cc4)CC3)ncnc2cc1OCCCN1CCCCC1`, the Potency entry in experiment [1], in experiment [8], in experiment [10] and in experiment [6] was “inactive” in each case. Further, the outcome in [2], in experiment [9], in experiment [3], in experiment [4] and in [5] was inactive.
On to `C1COCO1`, for which the Potency entry in [1], in experiment [8], in [10], in experiment [12] and in experiment [6] was “inactive” each time. Moreover, the outcome in experiment [2], in experiment [9], in [3], in experiment [4] and in [5] was inactive.
Take `CN1C(=O)CC(C)(c2ccccc2)C1=O` (stereo not given): the Potency result in experiment [1], in [10], in experiment [13], in experiment [12] and in experiment [11] was “inactive” in each case. Further, the call in [2], in experiment [9], in experiment [3] and in experiment [4] was inactive.
For the molecule `N#C/C(=C1/SC[C@@H](c2ccc(Cl)cc2Cl)S1)n1ccnc1`, the outcome in [2], in experiment [9], in experiment [3], in experiment [4] and in experiment [5] was inactive. Moreover, the Potency result in experiment [10], in experiment [12] and in [6] was “inactive” each time.
As for `Nc1ccc(S(=O)(=O)O)cc1`, the Potency result in experiment [1], in experiment [10], in experiment [12], in experiment [6], in [11] and in experiment [7] was “inactive” throughout. The molecule was classed as inactive in experiment [2], in experiment [9], in [3], in [4] and in [5].
Turning to `CC(CCO)CCc1ccccc1` (stereo not given), the Potency result in experiment [1], in experiment [8], in [10], in [13], in experiment [12] and in experiment [6] was “inactive” throughout. The result in [2], in experiment [9], in experiment [3], in experiment [4] and in [5] was inactive.
As for `CCOC(=O)C(C)Oc1ccc(Oc2nc3ccc(Cl)cc3o2)cc1` (stereo not given), the Potency result in experiment [1], in [8], in experiment [10], in [6] and in [11] was “inactive” throughout. Further, the molecule was called inactive in [2], in experiment [3], in [4] and in [5].
